# According to article PMC11006913:
# Tests used:
# Assay in all cases: PBM; 200 nM protein, PBS
# Conditions in all cases: dsDNA, one strand shown
# HOXB9 [1] = molecular target: HOXB9 (Homo sapiens, UniProt P17482 171-250, T197M)
# HOXC10 [2] = molecular target: HOXC10 (Homo sapiens, UniProt Q9NYD6 254-340)
# HOXB6 [3] = molecular target: HOXB6 (Homo sapiens, UniProt P17509 132-218, K202E)
# HOXB9 [4] = molecular target: HOXB9 (Homo sapiens, UniProt P17482 171-250)
# MSX2 [5] = molecular target: MSX2 (Homo sapiens, UniProt P35548 130-214, R199I)
# Chain of MSX2 (Homo sapiens, UniProt P35548 130-214, R199I) (P35548 130-214 R199I): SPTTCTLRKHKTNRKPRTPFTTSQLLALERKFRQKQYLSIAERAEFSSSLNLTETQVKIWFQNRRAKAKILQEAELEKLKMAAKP
# HOXC10 [6] = molecular target: HOXC10 (Homo sapiens, UniProt Q9NYD6 254-340, K271E)
# Chain of HOXC10 (Homo sapiens, UniProt Q9NYD6 254-340, K271E) (Q9NYD6 254-340 K271E): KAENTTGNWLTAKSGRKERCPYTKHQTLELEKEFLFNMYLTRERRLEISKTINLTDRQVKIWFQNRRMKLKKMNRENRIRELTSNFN
# MSX2 [7] = molecular target: MSX2 (Homo sapiens, UniProt P35548 130-214)
# Chain of MSX2 (Homo sapiens, UniProt P35548 130-214) (P35548 130-214): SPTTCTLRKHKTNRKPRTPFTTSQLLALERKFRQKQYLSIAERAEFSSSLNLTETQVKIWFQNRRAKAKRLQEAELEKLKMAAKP
# HOXB9 [8] = molecular target: HOXB9 (Homo sapiens, UniProt P17482 171-250, R186Q)
# Chain of HOXB9 (Homo sapiens, UniProt P17482 171-250, R186Q) (P17482 171-250 R186Q): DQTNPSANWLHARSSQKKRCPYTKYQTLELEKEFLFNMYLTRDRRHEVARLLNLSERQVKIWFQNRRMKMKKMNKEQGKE
# MSX2 [9] = molecular target: MSX2 (Homo sapiens, UniProt P35548 130-214, F161Y)
# Chain of MSX2 (Homo sapiens, UniProt P35548 130-214, F161Y) (P35548 130-214 F161Y): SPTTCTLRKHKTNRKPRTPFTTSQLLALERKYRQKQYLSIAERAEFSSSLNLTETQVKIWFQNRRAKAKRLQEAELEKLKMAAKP
# HOXB6 [10] = molecular target: HOXB6 (Homo sapiens, UniProt P17509 132-218)
# Chain of HOXB6 (Homo sapiens, UniProt P17509 132-218) (P17509 132-218): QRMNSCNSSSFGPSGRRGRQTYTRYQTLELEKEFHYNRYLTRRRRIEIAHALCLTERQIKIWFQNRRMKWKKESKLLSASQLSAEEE
# ALX4 [11] = molecular target: ALX4 (Homo sapiens, UniProt Q9H161 200-286, Q225E)
# Chain of ALX4 (Homo sapiens, UniProt Q9H161 200-286, Q225E) (Q9H161 200-286 Q225E): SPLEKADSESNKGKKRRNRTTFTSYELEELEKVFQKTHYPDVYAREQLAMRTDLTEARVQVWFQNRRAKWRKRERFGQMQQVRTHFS
# HOXD13 [12] = molecular target: HOXD13 (Homo sapiens, UniProt P35453 263-343, T313R)
# Chain of HOXD13 (Homo sapiens, UniProt P35453 263-343, T313R) (P35453 263-343 T313R): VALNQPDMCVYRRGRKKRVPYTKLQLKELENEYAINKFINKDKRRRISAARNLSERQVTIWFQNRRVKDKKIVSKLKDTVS
# HOXD13 [13] = molecular target: HOXD13 (Homo sapiens, UniProt P35453 263-343)
# Chain of HOXD13 (Homo sapiens, UniProt P35453 263-343) (P35453 263-343): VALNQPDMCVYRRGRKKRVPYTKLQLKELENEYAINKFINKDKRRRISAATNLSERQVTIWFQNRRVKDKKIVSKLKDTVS
# HOXD13 [14] = molecular target: HOXD13 (Homo sapiens, UniProt P35453 263-343, T313A)
# Chain of HOXD13 (Homo sapiens, UniProt P35453 263-343, T313A) (P35453 263-343 T313A): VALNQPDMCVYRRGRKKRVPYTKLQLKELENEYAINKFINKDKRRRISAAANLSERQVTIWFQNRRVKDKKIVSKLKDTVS
# HOXC9 [15] = molecular target: HOXC9 (Homo sapiens, UniProt P31274 178-260, R222W)
# Chain of HOXC9 (Homo sapiens, UniProt P31274 178-260, R222W) (P31274 178-260 R222W): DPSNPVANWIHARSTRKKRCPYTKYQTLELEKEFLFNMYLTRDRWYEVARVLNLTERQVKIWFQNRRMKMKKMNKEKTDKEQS
# ALX4 [16] = molecular target: ALX4 (Homo sapiens, UniProt Q9H161 200-286)
# Chain of ALX4 (Homo sapiens, UniProt Q9H161 200-286) (Q9H161 200-286): as the sequence (Q9H161 200-286 Q225E) above, with E26Q counted along it
# HOXC9 [17] = molecular target: HOXC9 (Homo sapiens, UniProt P31274 178-260, K195R)
# Chain of HOXC9 (Homo sapiens, UniProt P31274 178-260, K195R) (P31274 178-260 K195R): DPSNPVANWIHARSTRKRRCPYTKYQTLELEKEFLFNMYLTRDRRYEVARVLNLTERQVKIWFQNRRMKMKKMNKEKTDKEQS
# HOXC9 [18] = molecular target: HOXC9 (Homo sapiens, UniProt P31274 178-260)
# Chain of HOXC9 (Homo sapiens, UniProt P31274 178-260) (P31274 178-260): as the sequence (P31274 178-260 R222W) above, with W45R counted along it
# HOXC9 [19] = molecular target: HOXC9 (Homo sapiens, UniProt P31274 178-260, R193K)
# Chain of HOXC9 (Homo sapiens, UniProt P31274 178-260, R193K) (P31274 178-260 R193K): as the sequence (P31274 178-260 R222W) above, with R16K, W45R counted along it
# Chain of HOXB9 (Homo sapiens, UniProt P17482 171-250, T197M) (P17482 171-250 T197M): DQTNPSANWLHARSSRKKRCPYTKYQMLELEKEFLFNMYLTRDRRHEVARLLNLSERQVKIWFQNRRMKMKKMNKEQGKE
# Chain of HOXB9 (Homo sapiens, UniProt P17482 171-250) (P17482 171-250): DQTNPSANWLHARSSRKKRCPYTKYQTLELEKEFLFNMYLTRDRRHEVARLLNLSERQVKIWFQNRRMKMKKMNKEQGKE
# Chain of HOXC10 (Homo sapiens, UniProt Q9NYD6 254-340) (Q9NYD6 254-340): as the sequence (Q9NYD6 254-340 K271E) above, with E18K counted along it
# Chain of HOXB6 (Homo sapiens, UniProt P17509 132-218, K202E) (P17509 132-218 K202E): as the sequence (P17509 132-218) above, with K71E counted along it
sequence,measurement,setting,value
CGTGAAGC,binding signal,HOXB9 [1],"8.57 upbm affinity estimate (log intensity, higher = more binding, comparable within an allelic series)"
same,binding signal,HOXC10 [2],"10 upbm affinity estimate (log intensity, higher = more binding, comparable within an allelic series)"
same,binding signal,HOXB6 [3],"9.08 upbm affinity estimate (log intensity, higher = more binding, comparable within an allelic series)"
same,binding signal,HOXB9 [4],"8.56 upbm affinity estimate (log intensity, higher = more binding, comparable within an allelic series)"
same,binding signal,MSX2 [5],"9.57 upbm affinity estimate (log intensity, higher = more binding, comparable within an allelic series)"
same,binding signal,HOXC10 [6],"10 upbm affinity estimate (log intensity, higher = more binding, comparable within an allelic series)"
same,binding signal,MSX2 [7],"9.35 upbm affinity estimate (log intensity, higher = more binding, comparable within an allelic series)"
same,binding signal,HOXB9 [8],"8.45 upbm affinity estimate (log intensity, higher = more binding, comparable within an allelic series)"
same,binding signal,MSX2 [9],"9.38 upbm affinity estimate (log intensity, higher = more binding, comparable within an allelic series)"
same,binding signal,HOXB6 [10],"8.9 upbm affinity estimate (log intensity, higher = more binding, comparable within an allelic series)"
AATAAAAC,binding signal,HOXB9 [1],"9.76 upbm affinity estimate (log intensity, higher = more binding, comparable within an allelic series)"
same,binding signal,HOXC10 [2],"12.3 upbm affinity estimate (log intensity, higher = more binding, comparable within an allelic series)"
same,binding signal,ALX4 [11],"10.6 upbm affinity estimate (log intensity, higher = more binding, comparable within an allelic series)"
same,binding signal,HOXB9 [4],"11.8 upbm affinity estimate (log intensity, higher = more binding, comparable within an allelic series)"
same,binding signal,HOXD13 [12],"10.9 upbm affinity estimate (log intensity, higher = more binding, comparable within an allelic series)"
same,binding signal,HOXD13 [13],"11.9 upbm affinity estimate (log intensity, higher = more binding, comparable within an allelic series)"
same,binding signal,HOXC10 [6],"11.7 upbm affinity estimate (log intensity, higher = more binding, comparable within an allelic series)"
same,binding signal,HOXD13 [14],"11.6 upbm affinity estimate (log intensity, higher = more binding, comparable within an allelic series)"
same,binding signal,HOXB9 [8],"11.5 upbm affinity estimate (log intensity, higher = more binding, comparable within an allelic series)"
same,binding signal,HOXC9 [15],"11.2 upbm affinity estimate (log intensity, higher = more binding, comparable within an allelic series)"
GGAGCCAC,binding signal,HOXB9 [1],"8.39 upbm affinity estimate (log intensity, higher = more binding, comparable within an allelic series)"
same,binding signal,ALX4 [16],"8.24 upbm affinity estimate (log intensity, higher = more binding, comparable within an allelic series)"
same,binding signal,ALX4 [11],"8.19 upbm affinity estimate (log intensity, higher = more binding, comparable within an allelic series)"
same,binding signal,HOXB9 [4],"8.65 upbm affinity estimate (log intensity, higher = more binding, comparable within an allelic series)"
same,binding signal,HOXB9 [8],"8.65 upbm affinity estimate (log intensity, higher = more binding, comparable within an allelic series)"
CCCCCAGA,binding signal,HOXB9 [1],"8.56 upbm affinity estimate (log intensity, higher = more binding, comparable within an allelic series)"
same,binding signal,HOXC9 [17],"9.67 upbm affinity estimate (log intensity, higher = more binding, comparable within an allelic series)"
same,binding signal,HOXB9 [4],"8.41 upbm affinity estimate (log intensity, higher = more binding, comparable within an allelic series)"
same,binding signal,HOXC9 [18],"9.59 upbm affinity estimate (log intensity, higher = more binding, comparable within an allelic series)"
same,binding signal,HOXC9 [19],"9.69 upbm affinity estimate (log intensity, higher = more binding, comparable within an allelic series)"
same,binding signal,HOXB9 [8],"8.47 upbm affinity estimate (log intensity, higher = more binding, comparable within an allelic series)"
same,binding signal,HOXC9 [15],"9.54 upbm affinity estimate (log intensity, higher = more binding, comparable within an allelic series)"
